Laboratory results from ChEMBL document CHEMBL1857833, “Screening and optimization of specific chemical series against human African Trypanosomiasis (HAT)”.
Hit rate of the full screen: of about 4,400 compounds, about 390 (8.9%) showed an effect of 50% or more. The full list was thinned out, with strong results kept by preference.

System: Trypanosoma brucei
Assay: DNDI: Inhibition of Human African Trypanosomiasis, SBRI 427, in vitro at 2 ug.mL-1
Format: functional

Row | Compound | % inhibition [%]
1 | CC1CCC(N/C(=N\O)c2cccnc2Oc2ccccc2Cl)CC1 (configuration not stated) | 99
2 | CCCN/C(=N\O)c1ccc(C)nc1Oc1cccc(C(C)C)c1 | 4
3 | COc1cc(-c2nc(CN(C)CCc3ccccn3)co2)cc(OC)c1OC | -7
4 | COc1cccc(CNCc2coc(-c3ccccc3C)n2)c1 | 15
5 | CN(Cc1coc(-c2ccc(F)cc2)n1)C(c1ccccc1)c1ccccc1 | -2
6 | CCN(CC)CCCNCc1coc(-c2ccc(F)cc2)n1 | -8
7 | Cc1ccc(/C(=N/O)N2CCSC2)c(Oc2ccc3oc4ccccc4c3c2)n1 | 14
8 | O/N=C(\NCc1c(F)cccc1F)c1cccnc1Oc1ccccc1 | 98
9 | O/N=C(\NCc1cc(F)cc(F)c1)c1ccc(Oc2c(F)c(F)cc(F)c2F)nc1 | 10
10 | COc1ccc(-c2nc(CN(C)c3ccc(OC)cc3)co2)cc1 | 6
11 | Clc1ccccc1-c1nc(CNCCN2CCOCC2)co1 | 2
12 | O/N=C(\NCC1CCCO1)c1cccnc1OCC1CCCCC1 (configuration not stated) | 5
13 | COc1cccc(-c2nc(Cn3ccnc3C=O)co2)c1 | 84
14 | COc1cc(C)ccc1Oc1nc(C)ccc1/C(=N/O)N1CCCC1 | 13
15 | Cn1nc(C(C)(C)C)cc1NCc1coc(-c2ccc(C(F)(F)F)cc2)n1 | -8
16 | Cc1ccc(/C(=N/O)NC2CCc3ccccc32)c(Oc2c(F)c(F)cc(F)c2F)n1 (configuration not stated) | 7
17 | Clc1ccccc1-c1nc(CNC(Cc2ccccc2)c2ccccc2)co1 (configuration not stated) | -20
18 | COCCN(Cc1coc(-c2ccccc2C)n1)C(C)(C)C | 2
19 | O/N=C(/c1ccc(Oc2cccc3ccccc23)nc1)N1CCCCCC1 | 25
20 | Cc1ccc(Oc2cc(/C(=N/O)NCc3cccs3)ccn2)c2c1CCC2 | 3
21 | O/N=C(/c1ccc(Oc2cccc3c2CCCC3)nc1)N1CCN(c2ccccc2)CC1 | 9
22 | COc1ccc(Oc2ncccc2/C(=N/O)NC2CCCCC2)cc1 | 98
23 | Cc1cn(Cc2coc(-c3ccc(C(C)(C)C)cc3)n2)c(C)n1 | 58
24 | Cc1cc(C)cc(Oc2ccc(/C(=N/O)n3cnc(C)c3)cn2)c1 | 1
25 | Fc1ccc(-c2nc(CNCc3ccccc3C(F)(F)F)co2)cc1 | 18
26 | Cc1ccccc1-c1nc(CNC23C[C@H]4C[C@@H](C2)C[C@@H](C3)C4)co1 | 49

Row | Compound | % inhibition [%]
27 | COCC(C)N/C(=N\O)c1ccnc(Oc2ccc(F)c(Cl)c2)c1 (configuration not stated) | 99
28 | CCC(NCc1coc(-c2cccs2)n1)c1ccccc1 (configuration not stated) | -5
29 | Cc1ncn(Cc2coc(-c3ccc(Br)cc3)n2)c1C=O | 10
30 | COc1ccc(CN/C(=N\O)c2ccc(Oc3ccc(Cl)cc3)nc2)cc1 | 6
31 | c1ccc2c(-c3nc(CNCCCn4ccnc4)co3)cccc2c1 | 54
32 | CC(CNCc1coc(-c2ccccc2Cl)n1)c1ccccc1 (configuration not stated) | -5
33 | COC[C@H]1CCCN1Cc1coc(-c2cccc(F)c2)n1 | 0
34 | CC(C)(C)CN/C(=N\O)c1cccnc1Oc1ccc(Cl)cc1 | 99
35 | COCC(C)NCc1coc(-c2cccc(C)c2)n1 (configuration not stated) | 19
36 | CCOc1ccc(-c2nc(CN(C)CCc3ccccc3)co2)cc1 | 10
37 | Cc1ccc(/C(=N/O)N(C)Cc2ccco2)c(Oc2cccc(F)c2)n1 | 22
38 | CCOc1ccccc1CN/C(=N\O)c1ccc(C)nc1Oc1cc(Cl)ccc1Cl | 26
39 | Cc1cc(C)n(/C(=N\O)c2ccc(Oc3ccc4ccccc4c3)nc2)n1 | 12
40 | CC1CC(C)CN(/C(=N\O)c2ccc(Oc3ccc4ccccc4c3)nc2)C1 (configuration not stated) | -15
41 | Cc1ccc(/C(=N/O)N2CCCC2C)c(Oc2cccc(C(C)C)c2)n1 (configuration not stated) | 0
42 | CCOc1ccccc1CN/C(=N\O)c1ccc(C)nc1Oc1ccc(SC)c(C)c1 | -24
43 | CC(NCc1coc(-c2ccc(OC(F)(F)F)cc2)n1)c1cccc2ccccc12 (configuration not stated) | -34
44 | c1ccc2c(-c3nc(CNCCN4CCOCC4)co3)cccc2c1 | 7
45 | CC1CCCN1/C(=N\O)c1cccnc1Oc1ccc(F)cc1 (configuration not stated) | 2
46 | N/C(=N\O)c1cccnc1OCc1ccccc1 | 9
47 | Cc1cc(N)nn1Cc1coc(-c2ccc(F)cc2)n1 | 12
48 | CCOc1cccc(-c2nc(CN3CCCN(C)CC3)co2)c1 | 2
49 | Cc1ccc(/C(=N/O)NCCN2CCCC2)c(Oc2ccc(F)cc2)n1 | 91
50 | Cc1ccc(-c2nc(CN(Cc3ccccn3)Cc3ccccn3)co2)cc1 | 83
51 | O/N=C(/c1ccc(Oc2c(F)c(F)cc(F)c2F)nc1)N1CCN(c2ccc(F)cc2)CC1 | 22
52 | CN1CCC(N(C)Cc2coc(-c3cccc4ccccc34)n2)CC1 | 69

Row | Compound | % inhibition [%]
53 | C[C@@H]1C(NCc2coc(-c3cccs3)n2)C[C@H]2C[C@@H]1C2(C)C (some centres not stated) | 62
54 | O/N=C(/c1cccnc1Oc1c(F)cccc1F)N1CCC2CCCCC2C1 (configuration not stated) | -13
55 | O/N=C(\NC1CCc2ccccc21)c1cccnc1Oc1c(F)cccc1F (configuration not stated) | 83
56 | CC1CCCCN1CCCNCc1coc(-c2cccc3ccccc23)n1 (configuration not stated) | 86
57 | CCOc1ccc(-c2nc(CNCCCN(C)c3ccccc3)co2)cc1 | 42
58 | CCc1ccc(Oc2ncccc2/C(N)=N/O)cc1 | 1
59 | CC(C)(C)COc1ncccc1/C(=N/O)NCCN1CCOCC1 | 6
60 | O/N=C(\NCc1c(F)cccc1F)c1cccnc1Oc1c(F)c(F)cc(F)c1F | 2
61 | Cc1ccccc1-c1nc(CNCc2ccccn2)co1 | 15
62 | CC(C)N/C(=N\O)c1cccnc1Oc1ccc2ccccc2c1 | 21
63 | COc1ccc(-c2nc(CNC3CCN(Cc4ccccc4)CC3)co2)cc1 | 97
64 | Cc1ccccc1-c1nc(CN(C)C2CCN(Cc3ccccc3)C2)co1 (configuration not stated) | 8
65 | COc1ccc(Oc2ncccc2/C(=N/O)NCCN2CCOCC2)cc1 | -10
66 | Cc1cccc(Oc2ccc(/C(=N/O)NC3CCc4ccccc43)cn2)c1 (configuration not stated) | 10
67 | O/N=C(\NCc1cccnc1)c1cccnc1Oc1ccc(F)cc1 | 2
68 | CCCN/C(=N\O)c1ccc(C)nc1Oc1ccc(SC)c(C)c1 | 11
69 | CCCCN(CCC#N)Cc1coc(-c2ccc(C(C)(C)C)cc2)n1 | 3
70 | Cc1cccc(N2CCN(Cc3coc(-c4ccc(OC(F)(F)F)cc4)n3)CC2)c1C | -7
71 | CSc1ccc(Oc2nc(C)ccc2/C(=N/O)N2CCCc3ccccc32)cc1C | 10
72 | CCOc1ccccc1-c1nc(CN(CC)c2cccc3ccccc23)co1 | 4
73 | Cc1ccc(/C(=N/O)N2CC=CC2)c(OCc2cccc(F)c2)n1 | -19
74 | Cc1cc(C)n(/C(=N\O)c2ccnc(Oc3cc(Cl)ccc3Cl)c2)n1 | 16
75 | Brc1ccc(-c2nc(CNCCCN3CCOCC3)co2)cc1 | -12
76 | Cc1ccc(C(C)C)c(Oc2cc(/C(=N/O)N3C(C)CCC3C)ccn2)c1 (configuration not stated) | 8
77 | O/N=C(/c1ccc(Oc2cccc3cccnc23)nc1)N1CCC2CCCCC2C1 (configuration not stated) | 58
78 | O/N=C(/c1ccc(Oc2ccc(Cl)cc2)nc1)N1CCC2CCCCC2C1 (configuration not stated) | 99

Row | Compound | % inhibition [%]
79 | CC1C=CC(C)N1/C(=N\O)c1cccnc1Oc1ccc(Cl)cc1 (configuration not stated) | -7
80 | O/N=C(\Nc1ccccc1)c1cccnc1Oc1ccc2ccccc2c1 | 14
81 | COc1cc(-c2nc(CNC(C)c3cccc4ccccc34)co2)cc(OC)c1OC (configuration not stated) | -4
82 | Cc1ccc(Oc2ncccc2/C(=N/O)NCc2ccccc2)c2c1CCC2 | 99
83 | C[C@H]1C(NCc2coc(-c3ccc(O)cc3)n2)C[C@@H]2C[C@H]1C2(C)C (some centres not stated) | 101
84 | COc1ccc(-c2nc(CN3CCC(N4CCCC4)CC3)co2)cc1 | -12
85 | CSc1ccc(Oc2cc(/C(=N/O)NC3CCCCC3)ccn2)cc1 | 21
86 | Cc1ccc(Oc2nc(C)ccc2/C(=N/O)N2CCN(C)CC2)cc1 | 19
87 | COc1cc(-c2nc(CNCc3cccnc3)co2)cc(OC)c1OC | 25
88 | Cc1ccccc1-c1nc(CNC2CCCCCC2)co1 | 61
89 | Cc1cc(C)cc(Oc2nc(C)ccc2/C(=N/O)NCC2CCCCC2)c1 | 14
90 | C=CCN(Cc1coc(-c2ccccc2Cl)n1)C1CCCCC1 | 13
91 | CCOc1ccccc1CN/C(=N\O)c1ccc(C)nc1OCc1ccccc1F | 8
92 | Cc1ccc(/C(=N/O)N(C)Cc2ccco2)c(Oc2cccc(C(C)C)c2)n1 | 67
93 | CCCN(Cc1coc(-c2cccs2)n1)CC1CC1 | 0
94 | Cc1cc(Oc2ccc(/C(=N/O)N3CCCC3C)cn2)cc(C(C)C)c1 (configuration not stated) | 93
95 | CC(C)CN(C)Cc1coc(-c2ccccc2Cl)n1 | 1
96 | Cc1ccc(Oc2nc(C)ccc2/C(=N/O)NCc2c(F)cccc2F)cc1 | 13
97 | Cc1cc(C)cc(Oc2ccc(/C(=N/O)NC3CC(C)CC(C)(C)C3)cn2)c1 (configuration not stated) | 14
98 | Cc1ccc(/C(=N/O)NC2CCc3ccccc32)c(Oc2ccc(F)c(F)c2)n1 (configuration not stated) | 20
99 | Cc1ccc(/C(=N/O)NCc2ccccn2)c(OCc2ccccn2)n1 | -11
100 | CCCC(CCC)NCc1coc(-c2ccccc2Br)n1 | -3
101 | CSCCN/C(=N\O)c1ccnc(Oc2ccc(F)c(Cl)c2)c1 | 5
102 | Cc1ccccc1NCc1coc(-c2ccco2)n1 | -2
